# Measured values as given in PubChem BioAssay AID720697 (Broad Institute, 2013).
# Potency and affinity values are given separately. Records with an inconclusive call do not appear. Activity calls are given as the source filed them.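 The calls were made as follows: active = signal loss with fitted half-maximal concentration at or below twice the top valid tested dose in every test run; inconclusive = runs disagree, flat 30 to 70% signal loss, or poor fit; inactive = all runs flat, opposite direction, or potency beyond limit.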
# Test: HEK293T cytotoxicity, dose response, cytotoxicity control for miR-122 modulator project, cell-based, inhibitor set, cherry-pick, set 2 (AID 720697);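 also: 0% = median of neutral control wells and -100% = MG132 positive control wells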
# Conditions: HEK293T viability, CellTiter-Glo luminescence, 48 h; series mostly up to 26 µM; activity change, negative = cytotoxicity: at the top concentration
row,Structure (SMILES),"activity change, negative = cytotoxicity"
1,C[C@@H]1CN([C@@H](C)CO)S(=O)(=O)c2ccc(-c3ccccc3)cc2O[C@@H]1CN(C)C(=O)c1ccc2c(c1)OCO2,-14.7% (inactive)
2,CN1C(=O)c2cc(NC(=O)Nc3ccccc3F)ccc2OC[C@@H]2O[C@@H](CC(=O)NCc3ccc(-c4ccccc4)cc3)CC[C@H]21,129% (inactive)
3,COC(=O)C[C@H]1CC[C@@H]2[C@@H](COc3ccc(NC(=O)c4cscn4)cc3C(=O)N2C)O1,17.7% (inactive)
4,COc1cccc(CNC(=O)C[C@@H]2CC[C@@H]3[C@@H](COc4ccc(NC(C)=O)cc4C(=O)N3C)O2)c1,111% (inactive)
5,C[C@@H]1CCCCO[C@@H](CN(C)CC2CCCCC2)[C@H](C)CN([C@@H](C)CO)C(=O)c2cc(NC(=O)Nc3cccc4ccccc34)ccc2O1,55.7% (inactive)
6,C/C=C/c1ccc([C@@H]2[C@@H](CO)N(C(=O)Cc3cccnc3)[C@H]2CNC(C)=O)cc1,128% (inactive)
7,COC(=O)C[C@H]1CC[C@@H]2[C@@H](COc3ccc(NC(=O)Nc4ccc(Cl)cc4)cc3C(=O)N2C)O1,128% (inactive)
8,CCN(C[C@H]1N[C@H](CO)[C@H]1c1ccc(C2=CCCC2)cc1)C(=O)c1cccnc1,8.01% (inactive)
9,C[C@@H]1CN([C@H](C)CO)S(=O)(=O)c2ccc(/C=C/c3ccccc3)cc2O[C@@H]1CN(C)C(=O)c1cccnc1,72.3% (inactive)
10,C/C=C/c1ccc([C@@H]2[C@@H](CO)N(Cc3ccccn3)[C@H]2CNC(=O)CC)cc1,51.4% [at 23.5 µM] (inactive)
11,C[C@@H]1CN([C@@H](C)CO)C(=O)c2cccc(NC(=O)Nc3ccc4c(c3)OCO4)c2O[C@@H]1CN(C)Cc1ccc(Oc2ccccc2)cc1,8.06% (inactive)
12,CN1C(=O)c2cc(NC(=O)c3cccc(F)c3)ccc2OC[C@H]2O[C@@H](CC(=O)NC3CCC3)CC[C@H]21,-34.2% (inactive)
13,CO[C@@H]1CN(C)C(=O)c2cc(NC(=O)Nc3ccc(Cl)c(Cl)c3)ccc2OC[C@H](C)NC[C@H]1C,31.4% (inactive)
14,CCOc1ccc(NC(=S)N(CCCN2CCCC2)Cc2cccn2Cc2ccc(Cl)cc2)cc1,11.3% (inactive)
15,CCC(=O)N1[C@H](CO)[C@@H](c2ccccc2)[C@H]1CN(C(C)C)S(C)(=O)=O,192% (inactive)
16,COc1cccc(CNC(=O)C[C@H]2CC[C@@H]3[C@H](COc4ccc(NC(C)=O)cc4C(=O)N3C)O2)c1,104% (inactive)
17,CN(C)CCNc1ncnc2c1sc1nc(N3CCOCC3)c3c(c12)CC(C)(C)SC3,-130% (inactive)
18,Cc1cccc(NC(=O)Nc2ccc3c(c2)C(=O)N(C)[C@@H]2CC[C@H](CC(=O)NCc4ccccc4Cl)O[C@H]2CO3)c1,128% (inactive)
19,Cc1ccnc(Nc2nc(-c3c(C)nc4sccn34)cs2)c1,-69.2% (inactive)
20,CCC(=O)Nc1ccc2c(c1)C(=O)N(C)[C@@H]1CC[C@H](CC(=O)NCCN3CCCCC3)O[C@H]1CO2,126% (inactive)

row,Structure (SMILES),"activity change, negative = cytotoxicity"
1,C[C@H](CO)N1C[C@H](C)[C@@H](CN(C)Cc2ccc(C(F)(F)F)cc2)Oc2ccc(NS(=O)(=O)c3ccc(Cl)cc3)cc2CC1=O,60.8% [at 23.5 µM] (inactive)
2,C=CCc1c(OC)ccc2ccc(=O)oc12,-1.92% [at 6 µM] (inactive)
3,CC(C)C(=O)Nc1ccc2c(c1)C(=O)N(C)[C@@H]1CC[C@H](CC(=O)NCc3cccc(F)c3)O[C@H]1CO2,56.6% [at 23.5 µM] (inactive)
4,CO[C@@H]1CN(C)C(=O)c2ccc(NC(=O)Nc3ccc(C(F)(F)F)cc3)cc2OC[C@H](C)NC[C@H]1C,79.2% (inactive)
5,C/C=C/c1ccc([C@H]2[C@@H](CO)N(C(=O)CC)[C@H]2CNC(=O)CC)cc1,107% (inactive)
6,C[C@@H]1CN([C@@H](C)CO)S(=O)(=O)c2ccc(C#Cc3ccncc3)cc2O[C@@H]1CN(C)C(=O)C1CCOCC1,123% (inactive)
7,COc1ccc(N2CCN(C(=O)CSc3nnc(CNc4ccccc4)o3)CC2)cc1,72.4% (inactive)
8,COc1ccc(NC(=O)COC(=O)CCCc2c[nH]c3ccccc23)cc1,66.8% (inactive)
9,CCNC(=O)Nc1ccc2c(c1)C(=O)N(C)[C@H]1CC[C@@H](CC(=O)NCCOC)O[C@@H]1CO2,90.1% (inactive)
10,CN1C(=O)c2cc(NS(=O)(=O)c3ccc(Cl)cc3)ccc2OC[C@H]2O[C@H](CC(=O)N3CCc4ccccc4C3)CC[C@@H]21,-27.9% (inactive)
11,O=C(C1CC1)N(CCN(C(=O)C1CC1)c1ccccc1)c1ccccc1,112% (inactive)
12,CN1C(=O)c2cc(NC(=O)c3ccc(F)cc3)ccc2OC[C@@H]2O[C@@H](CC(=O)O)CC[C@@H]21,121% (inactive)
13,COc1cccc(C(=O)Nc2ccc3c(c2)C(=O)N(C)[C@@H]2CC[C@H](CC(=O)NCc4ccc(F)cc4)O[C@@H]2CO3)c1,-15.2% (inactive)
14,CCNC(=O)C[C@H]1CC[C@H]2[C@@H](COc3ccc(NC(=O)c4ccccc4)cc3C(=O)N2C)O1,118% (inactive)
15,C[C@H]1CN([C@@H](C)CO)S(=O)(=O)c2ccc(C#CC3CCCCC3)cc2O[C@@H]1CN(C)C,20.7% (inactive)
16,CCCNC(=O)Nc1ccc2c(c1)OC[C@@H](C)N(CCC)C[C@H](C)[C@H](OC)CN(C)C2=O,117% (inactive)
17,Cc1nn(C)cc1NC(=O)C[C@H]1CC[C@@H]2[C@H](COc3ccc(NC(=O)Nc4cccc(Cl)c4)cc3C(=O)N2C)O1,92.5% (inactive)
18,COCC(=O)N(C[C@H]1N[C@@H](CO)[C@@H]1c1ccc(C2=CCCC2)cc1)C(C)C,27% (inactive)
19,C[C@@H]1CN([C@@H](C)CO)C(=O)Cc2cc(NC(=O)C3CCCCC3)ccc2O[C@H]1CN(C)Cc1ccc(-c2ccccc2)cc1,-20.5% [at 23.5 µM] (inactive)
